From PubChem BioAssay AID686977 (Southern Research Specialized Biocontainment Screening …, 2013) come the findings set out here.

Fewer than 10 of roughly 9,400 compounds were called active. Not shown: some 5% with an inconclusive outcome. How the calls were made is not given here. Only a sample is shown. Results with a measured potency or affinity are listed apart.

A short description of this test: Vibrio cholerae quorum sensing activators, luminescence (AID 686977). As to conditions: V. cholerae quorum sensing reporter, 6 h, active compounds read high; dose 50, dose unit µM unless noted.
Consider `O=C(c1ccccc1)n1ccc(-c2cnc(-c3ccccc3)s2)n1`, for which the luminescence is 0 (inactive).
For `CC1CCc2nn(CC(=O)NCCC3=CCCCC3)cc2C1` (stereo unspecified), the luminescence is 0 (inactive).
For `C=CCn1c(SCc2cccc(C#N)c2)nnc1-c1ccccc1O` the value was 360 (inactive); for `CCCC(c1nnnn1Cc1ccco1)N1CCN(c2cc(Cl)ccc2C)CC1` (stereo unspecified), 0 (inactive).
As for `CCCCCn1c(SCc2ccncc2)nc2cc(C(=O)NCc3ccco3)ccc2c1=O`, the figure is 40 (inactive); as for `Cc1ccc(-c2nnc3n2N=C(c2ccccc2)CS3)cc1`, 0 (inactive); as for `Cc1c(NC(=O)c2cc(CC(C)C)on2)c(=O)n(-c2ccccc2)n1C`, 0 (inactive).
As for `CCOC(=O)CC1C(=O)NCCN1C(=O)NC1CCCCC1` (stereo unspecified), the figure is 0 (inactive).
On to `CCn1c(SCC(=O)NCc2ccco2)nc2c(c1=O)SC(C)C2` (stereo unspecified), for which the luminescence was 0 (inactive).
As for `CCCc1[nH]nc2c1C(C1CCCCC1)C(C#N)=C(N)O2` (stereo unspecified), the figure is 0 (inactive); as for `CC(C)Cn1c(SC(C)C(=O)Nc2ccc3c(c2)OCCO3)nc2ccccc2c1=O` (stereo unspecified), 40 (inactive).
For `Cc1cccc(NC(=O)C2CC(=O)n3cnnc3S2)c1` (stereo unspecified) the value was 40 (inactive).
For `COCCn1c(SCc2nc3ccccc3c(=O)[nH]2)nnc1-c1ccncc1` the value was 40 (inactive); for `COc1ccc2ccc(Oc3ncccn3)cc2c1`, 200 (inactive).
On to `CCOC(=O)N1CCC(Nc2c(N3CCN(c4cc(Cl)ccc4C)CC3)c(=O)c2=O)CC1`, for which the luminescence was 0 (inactive).
As for `Cc1nc(-c2cccc(NS(=O)(=O)c3ccccc3)c2)cs1`, the figure is 160 (inactive); as for `CC1(C)N=C(N)N=C(N)N1c1cccc(C(=O)O)c1`, 0 (inactive).
As for `CCOC(=O)c1sc(NCc2ccco2)c(-c2nc3ccccc3s2)c1N`, the luminescence was 0 (inactive).
As for `N#CC1(c2ccccc2)CCCN1C(=O)c1ccccc1Cl` (stereo unspecified), the figure is 0 (inactive).
Consider `Cn1c(=O)oc2cc(S(=O)(=O)N3CCCc4ccccc43)ccc21`, for which the luminescence is 40 (inactive).
As for `CC1CCc2cc(F)ccc2N1C(=O)c1cnc2sccn2c1=O` (stereo unspecified), the figure is 0 (inactive); as for `COc1ccc(-c2nc(CS(=O)CC(=O)N3CCCC3)c(C)o2)cc1` (stereo unspecified), 0 (inactive); as for `CC(C)(C)c1nc2ccccc2c2nnc(SCC(=O)Nc3nccs3)n12`, 80 (inactive).
For `COc1ccc(NC(=O)CSc2nccn2-c2cccc(OC)c2)cc1` the value was 0 (inactive).
For the compound `Nc1nnnn1/N=C/c1ccccc1C(F)(F)F`, the luminescence was 40 (inactive).
For the compound `Cc1c(Cl)cccc1NC(=O)c1cc(-c2ccccc2O)n[nH]1`, the luminescence is 0 (inactive).
For `COc1ccc(N/N=C(\C=N\O)C(=O)c2ccc(OC)cc2)cc1` the value was 0 (inactive).
In the case of `CCOC(=O)CSc1ccc(-c2nc3ccccc3[nH]2)cn1`, the luminescence was 0 (inactive).
Take `Cc1nc(C)c(C(=O)C2=C(O)C(=O)N(CCN3CCOCC3)C2c2ccco2)s1` (stereo unspecified): the luminescence was 0 (inactive).
Take `CC(C)OC(=O)c1nnc(Cc2ccc(F)cc2)o1`: the luminescence is 0 (inactive).
As for `CC(NC(=O)c1ccccc1Br)c1ccc2c(c1)CCCC2` (stereo unspecified), the figure is 40 (inactive).
In the case of `Cc1ccc(C(=O)CC(C(=O)O)c2cn(CCC#N)c3ccccc23)cc1` (stereo unspecified), the luminescence is 40 (inactive).
As for `CCC(C)c1ccc(-c2cc(C(=O)OCC(=O)Nc3cc(C)on3)c3ccccc3n2)cc1` (stereo unspecified), the figure is 0 (inactive); as for `CCc1cccc(C)c1NC(=O)CN1C(=O)c2ccccc2S1(=O)=O`, 200 (inactive); as for `N#Cc1nc(-c2cccc3ccccc23)oc1N1CCCCC1`, 0 (inactive).
As for `Cc1ccn2cc(CCNC(=O)C3CCCCC3)nc2c1`, the figure is 0 (inactive); as for `Cc1c(NC(=O)CSc2nnc3sc4ccccc4n23)c(=O)n(-c2ccccc2)n1C`, 40 (inactive).
As for `COC(=O)/C(=C\Nc1ccccc1N)c1ncc(C(F)(F)F)cc1Cl`, the figure is 40 (inactive); as for `COc1ccc(C(=O)NC(Cc2ccccc2)c2ccc3c(c2)OCCCO3)cc1` (stereo unspecified), 0 (inactive); as for `O=C(O)c1ccc(NS(=O)(=O)c2cccc3cccnc23)cc1`, 0 (inactive).
As for `CCCNS(=O)(=O)c1ccc(CCC(=O)N2CCN(c3ccc(OC)cc3)CC2)cc1`, the luminescence is 0 (inactive).
As for `O=C(c1ccco1)N1CCN=C1SCc1ccccc1Cl`, the figure is 0 (inactive); as for `Oc1c(C(c2cccs2)N2CCN(c3cccc(Cl)c3)CC2)sc2ncnn12` (stereo unspecified), 40 (inactive).
As for `COc1ccc(C(=O)NCCn2cc(SCC(=O)NCc3ccco3)c3ccccc32)cc1`, the figure is 0 (inactive); as for `CCn1c(SCC(=O)NCCc2ccccc2)nnc1-c1ccco1`, 0 (inactive).
For `COc1cc(OC)cc(-c2cc(N)n(S(=O)(=O)Cc3ccccc3)n2)c1` the value was 40 (inactive).
Consider `CCC(=O)N=c1sc2c(C)cc(C)cc2n1CC(=O)OC`, for which the luminescence is 0 (inactive).
For `Cc1ccc2[nH]c(=O)c(CN(CCCN(C)C)C(=O)Nc3ccc(Cl)cc3)cc2c1` the value was 0 (inactive); for `CC(=O)c1sc(NC(=O)c2ccccc2F)nc1C`, 80 (inactive).
With `CC(C)N(Cc1nc(-c2ccccc2)no1)C(=O)c1ccc(Cl)cc1`, the luminescence was 0 (inactive).
As for `O=C(O)C1CCC(=O)N(C2CCCCC2)C1c1ccccc1` (stereo unspecified), the figure is 0 (inactive); as for `Cc1ccn(CCSCC(=O)O)n1`, 0 (inactive); as for `CCc1ccc(-c2cc(C(F)(F)F)n3nc(C(=O)Nc4c(C)nn(Cc5ccccc5C)c4C)cc3n2)s1`, 0 (inactive).
Take `Cc1cccc2cc(CN(Cc3cccs3)Cc3nnnn3Cc3ccccc3)c(=O)[nH]c12`: the luminescence is 0 (inactive).
Turning to `CC(=O)c1cccc(N(CC(=O)O)S(C)(=O)=O)c1`, the luminescence is 40 (inactive).
On to `CCN(CC)CCN1C(=O)C(=O)/C(=C(/O)c2c(C)[nH]c(C(=O)OC)c2C)C1c1cccs1` (stereo unspecified), for which the luminescence is 0 (inactive).
Consider `COc1ccc2nc(SCc3nc(N)nc(Nc4ccccc4)n3)[nH]c2c1`, for which the luminescence was 40 (inactive).
Consider `CCOc1ccc(N(CC(=O)NC(C)(C)C)C(=O)c2ccco2)cc1`, for which the luminescence was 40 (inactive).
On to `CCOC(=O)c1c(C)c(C(=O)NCC2CCCO2)c(C)n1CC` (stereo unspecified), for which the luminescence was 0 (inactive).
Take `O=C(NCCC1=CCCCC1)c1ccc(F)c(S(=O)(=O)N2CCOCC2)c1`: the luminescence is 0 (inactive).
For `BrC(=C\c1ccccc1)/C=N/N1CCN(Cc2ccccc2)CC1` the value was 0 (inactive); for `COC(=O)c1c(C)[nH]c(C)c1-c1ccccc1Cl`, 0 (inactive).
As to `CCOC(=O)C(=CNc1cc(C)nn1-c1ccc(C)cc1)C(=O)OCC`, the luminescence was 40 (inactive).
For `CCc1nc(SCC(N)=O)c2c(=O)n(C)c(=O)n(C)c2n1` the value was 40 (inactive); for `COC(=O)c1ccc(Oc2ccc(C(C)(C)C)cc2)c([N+](=O)[O-])c1`, 0 (inactive).
As for `Cc1ccc(C(=O)c2ccc([N+](=O)[O-])cc2)cc1C`, the figure is 40 (inactive).
Turning to `COC(=O)c1c(NC(=O)C2CC2)sc2c1CCCC2`, the luminescence is 40 (inactive).
As for `CS(=O)(=O)N(CC(=O)NCCC1=CCCCC1)C1CCCCC1`, the figure is 40 (inactive); as for `O=C(CSc1nnc(C2CC2)n1Cc1ccccc1)c1cc2ccccc2o1`, 80 (inactive).
As for `COc1ccc(NC(=O)CSc2nc(O)cc(=O)n2C)cc1`, the figure is 0 (inactive); as for `COc1cc(NC(=O)Cn2nc(C(F)(F)F)c3c2CCCC3)cc(OC)c1OC`, 280 (inactive); as for `CCOCCCN(Cc1ccco1)C(=O)c1cc2c(=O)[nH]c3ccc(C)cc3c2s1`, 0 (inactive).
For `COc1cccc(-c2nc(CS(=O)CC(=O)NCc3ccccc3Cl)c(C)o2)c1` (stereo unspecified) the value was 0 (inactive); for `COC(=O)c1ccccc1NC(=O)C1CC(=O)N(c2ccccc2)C1` (stereo unspecified), 0 (inactive); for `CCOC(=O)Cc1csc(-n2sc3ccccc3c2=O)n1`, 0 (inactive).
As for `O=C(NC1CCCc2ccccc21)C1CCN(C(=O)c2sccc2-n2cccc2)CC1` (stereo unspecified), the luminescence is 40 (inactive).
For the compound `COC(=O)[C@H](C)NC(=O)Nc1cccc(C)c1`, the luminescence is 0 (inactive).
For `CNC(=O)NC(=O)CSc1ncc(C(F)(F)F)cc1Cl` the value was 0 (inactive); for `N#Cc1ccccc1OCC(=O)NC(N)=O`, 0 (inactive); for `Cc1cc(NS(=O)(=O)c2ccc(NC(=O)C(C(C)C)N3C(=O)c4ccccc4C3=O)cc2)nc(C)n1` (stereo unspecified), 0 (inactive).
For `CCOC(=O)COc1cccc2c(=O)n(CC(=O)N3CCc4ccccc43)ccc12` the value was 0 (inactive); for `Cn1c(=O)c2c(nc(N3CCCCCC3)n2CCSc2nc3ccccc3o2)n(C)c1=O`, 0 (inactive); for `O=C(Nc1ccc(Br)cc1F)C1CCCN(S(=O)(=O)c2cnc[nH]2)C1` (stereo unspecified), 0 (inactive).
On to `O=C(Nc1nccs1)c1nc(-c2ccccc2)n(-c2ccccc2)n1`, for which the luminescence was 280 (inactive).
For `Cc1csc2nc(CNC(=O)C3CC=CCC3C(=O)O)cn12` (stereo unspecified) the value was 0 (inactive).
For `COC(=O)c1ccccc1NC(=O)Nc1nnc(N2CCC(C)CC2)s1` the value was 0 (inactive); for `CC(=O)Nc1nnc(-c2ccc(Cl)s2)o1`, 0 (inactive); for `CCOC(=O)N1CCN(C(=O)C2CCCN(S(=O)(=O)c3cccnc3)C2)CC1` (stereo unspecified), 0 (inactive).
With `O=C(CCc1ccccc1)Nc1ccc(F)cc1F`, the luminescence was 40 (inactive).
As for `Cc1cccc(C)c1NC(=O)c1sccc1SCc1cccc(C(F)(F)F)c1`, the luminescence was 40 (inactive).
As for `COC(=O)c1cc(COc2ccc3c4c(c(=O)oc3c2)CCCC4)c(C)o1`, the figure is 0 (inactive).
On to `COc1ccc(OC)c(NC(=O)c2cn(C)c(=O)c3cc(OC)c(OC)cc23)c1`, for which the luminescence is 0 (inactive).
As for `CC1(C)CC(=O)c2cc(OCC(=O)N3CCOCC3)ccc2O1`, the figure is 40 (inactive); as for `CC(C)C(NC(=O)c1cccs1)c1nnc(SCC(=O)Nc2nccs2)n1C` (stereo unspecified), 40 (inactive); as for `COC(=O)c1nn(-c2ccccc2)c(Cl)c1/C=N/OCc1ccc(Cl)cc1Cl`, 40 (inactive).
For the compound `CC(C)CC(=O)Nc1ccc(S(=O)(=O)NCc2ccco2)cc1`, the luminescence was 0 (inactive).
Turning to `CCOC(=O)C(C)Sc1nnc(Cc2cc(=O)[nH]c(=O)[nH]2)n1-c1ccc(OCC)cc1` (stereo unspecified), the luminescence is 0 (inactive).
As for `CC1CCCCC1NC(=O)c1ccc(CNc2c(N3CCCC3)c(=O)c2=O)cc1` (stereo unspecified), the figure is 0 (inactive); as for `Cc1cnc(C(=O)Nc2cccc3cccnc23)cn1`, 40 (inactive); as for `CN1CCN(c2cc3c(c4c2[nH]c2ccccc24)C(=O)CC(C)(C)C3)CC1`, 40 (inactive).
Consider `Cc1cc(C(=O)CSc2nnc(-c3ccc(F)cc3)o2)c(C)n1CC1CCCO1` (stereo unspecified), for which the luminescence was 0 (inactive).
